target: AgAbp1; assay: SPOT peptide array binding signal intensity (averaged, normalized) (arbitrary units (background-subtracted, floor 0; scale differs between SH3 domains)); higher = stronger binding of the SH3 domain to the peptide
Summary of the method: (§1)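 Detection of bound protein relied on anti-GST antibody, an HRP anti-mouse secondary and luminol, with imaging and quantification in Genespotter. The bound protein was GST-fused SH3 domains from four yeast species, incubated at 10 μg/ml overnight at 4°C in TBS-based blocking buffer on cellulose membranes carrying synthetic 15-mer peptides with cysteines replaced by serines. Binding signal is normalized, background-subtracted spot intensity averaged over replicates, in arbitrary units that differ between domains.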

Binder	SPOT peptide array binding signal intensity
IKKRNKIRLPSGSPE	286

target: AgBbc1; assay: as above
Summary of the method: as §1

Binder	SPOT peptide array binding signal intensity
IKKRNKIRLPSGSPE	23.8

target: AgBem1-D1; assay: as above
Summary of the method: as §1

Binder	SPOT peptide array binding signal intensity
IKKRNKIRLPSGSPE	55

target: AgBzz1-D1; assay: as above
Summary of the method: as §1

Binder	SPOT peptide array binding signal intensity
IKKRNKIRLPSGSPE	22

target: AgBzz1-D2; assay: as above
Summary of the method: as §1

Binder	SPOT peptide array binding signal intensity
IKKRNKIRLPSGSPE	34.5

target: AgCyk3; assay: as above
Summary of the method: as §1

Binder	SPOT peptide array binding signal intensity
IKKRNKIRLPSGSPE	7

target: AgFus1; assay: as above
Summary of the method: as §1

Binder	SPOT peptide array binding signal intensity
IKKRNKIRLPSGSPE	279

target: AgHof1; assay: as above
Summary of the method: as §1

Binder	SPOT peptide array binding signal intensity
IKKRNKIRLPSGSPE	52.5

target: AgHse1; assay: as above
Summary of the method: as §1

Binder	SPOT peptide array binding signal intensity
IKKRNKIRLPSGSPE	766

target: AgLsb1; assay: as above
Summary of the method: as §1

Binder	SPOT peptide array binding signal intensity
IKKRNKIRLPSGSPE	7

target: AgLsb4; assay: as above
Summary of the method: as §1

Binder	SPOT peptide array binding signal intensity
IKKRNKIRLPSGSPE	97

target: AgMyo5; assay: as above
Summary of the method: as §1

Binder	SPOT peptide array binding signal intensity
IKKRNKIRLPSGSPE	1.75

target: AgNbp2; assay: as above
Summary of the method: as §1

Binder	SPOT peptide array binding signal intensity
IKKRNKIRLPSGSPE	202

target: AgRvs167; assay: as above
Summary of the method: as §1

Binder	SPOT peptide array binding signal intensity
IKKRNKIRLPSGSPE	5.67

target: AgSho1; assay: as above
Summary of the method: as §1

Binder	SPOT peptide array binding signal intensity
IKKRNKIRLPSGSPE	36

target: AgSla1-D1-D2; assay: as above
Summary of the method: as §1

Binder	SPOT peptide array binding signal intensity
IKKRNKIRLPSGSPE	89

target: AgSla1-D3; assay: as above
Summary of the method: as §1

Binder	SPOT peptide array binding signal intensity
IKKRNKIRLPSGSPE	7

target: CaAbp1-D1; assay: as above
Summary of the method: as §1

Binder	SPOT peptide array binding signal intensity
IKKRNKIRLPSGSPE	1510

target: CaAbp1-D2; assay: as above
Summary of the method: as §1

Binder	SPOT peptide array binding signal intensity
IKKRNKIRLPSGSPE	858

target: CaBbc1; assay: as above
Summary of the method: as §1

Binder	SPOT peptide array binding signal intensity
IKKRNKIRLPSGSPE	94.2

target: CaBem1-D1; assay: as above
Summary of the method: as §1

Binder	SPOT peptide array binding signal intensity
IKKRNKIRLPSGSPE	16

target: CaBzz1-D1; assay: as above
Summary of the method: as §1

Binder	SPOT peptide array binding signal intensity
IKKRNKIRLPSGSPE	104

target: CaBzz1-D2; assay: as above
Summary of the method: as §1

Binder	SPOT peptide array binding signal intensity
IKKRNKIRLPSGSPE	132

target: CaCyk3; assay: as above
Summary of the method: as §1

Binder	SPOT peptide array binding signal intensity
IKKRNKIRLPSGSPE	17

target: CaFus1; assay: as above
Summary of the method: as §1

Binder	SPOT peptide array binding signal intensity
IKKRNKIRLPSGSPE	615

target: CaHof1; assay: as above
Summary of the method: as §1

Binder	SPOT peptide array binding signal intensity
IKKRNKIRLPSGSPE	1.25

target: CaHse1; assay: as above
Summary of the method: as §1

Binder	SPOT peptide array binding signal intensity
IKKRNKIRLPSGSPE	38

target: CaLsb1; assay: as above
Summary of the method: as §1

Binder	SPOT peptide array binding signal intensity
IKKRNKIRLPSGSPE	1.5

target: CaLsb4; assay: as above
Summary of the method: as §1

Binder	SPOT peptide array binding signal intensity
IKKRNKIRLPSGSPE	79

target: CaMyo5; assay: as above
Summary of the method: as §1

Binder	SPOT peptide array binding signal intensity
IKKRNKIRLPSGSPE	1.5

target: CaNbp2; assay: as above
Summary of the method: as §1

Binder	SPOT peptide array binding signal intensity
IKKRNKIRLPSGSPE	271

target: CaRvs167; assay: as above
Summary of the method: as §1

Binder	SPOT peptide array binding signal intensity
IKKRNKIRLPSGSPE	11.7

target: CaRvs167-3; assay: as above
Summary of the method: as §1

Binder	SPOT peptide array binding signal intensity
IKKRNKIRLPSGSPE	67.2

target: CaSho1; assay: as above
Summary of the method: as §1

Binder	SPOT peptide array binding signal intensity
IKKRNKIRLPSGSPE	506

target: CaSla1-D1-D2; assay: as above
Summary of the method: as §1

Binder	SPOT peptide array binding signal intensity
IKKRNKIRLPSGSPE	30

target: CaSla1-D3; assay: as above
Summary of the method: as §1

Binder	SPOT peptide array binding signal intensity
IKKRNKIRLPSGSPE	0.5

target: ScAbp1; assay: as above
Summary of the method: as §1

Binder	SPOT peptide array binding signal intensity
IKKRNKIRLPSGSPE	39

target: ScBbc1; assay: as above
Summary of the method: as §1

Binder	SPOT peptide array binding signal intensity
IKKRNKIRLPSGSPE	12.8

target: ScBem1-D1; assay: as above
Summary of the method: as §1

Binder	SPOT peptide array binding signal intensity
IKKRNKIRLPSGSPE	62

target: ScBzz1-D1; assay: as above
Summary of the method: as §1

Binder	SPOT peptide array binding signal intensity
IKKRNKIRLPSGSPE	20

target: ScBzz1-D2; assay: as above
Summary of the method: as §1

Binder	SPOT peptide array binding signal intensity
IKKRNKIRLPSGSPE	15

target: ScCyk3; assay: as above
Summary of the method: as §1

Binder	SPOT peptide array binding signal intensity
IKKRNKIRLPSGSPE	181

target: ScFus1; assay: as above
Summary of the method: as §1

Binder	SPOT peptide array binding signal intensity
IKKRNKIRLPSGSPE	242

target: ScHof1; assay: as above
Summary of the method: as §1

Binder	SPOT peptide array binding signal intensity
IKKRNKIRLPSGSPE	1.5

target: ScHse1; assay: as above
Summary of the method: as §1

Binder	SPOT peptide array binding signal intensity
IKKRNKIRLPSGSPE	1420

target: ScLsb1; assay: as above
Summary of the method: as §1

Binder	SPOT peptide array binding signal intensity
IKKRNKIRLPSGSPE	6.25

target: ScLsb2; assay: as above
Summary of the method: as §1

Binder	SPOT peptide array binding signal intensity
IKKRNKIRLPSGSPE	11

target: ScLsb3; assay: as above
Summary of the method: as §1

Binder	SPOT peptide array binding signal intensity
IKKRNKIRLPSGSPE	162

target: ScLsb4; assay: as above
Summary of the method: as §1

Binder	SPOT peptide array binding signal intensity
IKKRNKIRLPSGSPE	13

target: ScMyo3; assay: as above
Summary of the method: as §1

Binder	SPOT peptide array binding signal intensity
IKKRNKIRLPSGSPE	4

target: ScMyo5; assay: as above
Summary of the method: as §1

Binder	SPOT peptide array binding signal intensity
IKKRNKIRLPSGSPE	6

target: ScNbp2; assay: as above
Summary of the method: as §1

Binder	SPOT peptide array binding signal intensity
IKKRNKIRLPSGSPE	256

target: ScPex13; assay: as above
Summary of the method: as §1

Binder	SPOT peptide array binding signal intensity
IKKRNKIRLPSGSPE	7.5

target: ScRvs167; assay: as above
Summary of the method: as §1

Binder	SPOT peptide array binding signal intensity
IKKRNKIRLPSGSPE	33

target: ScSho1; assay: as above
Summary of the method: as §1

Binder	SPOT peptide array binding signal intensity
IKKRNKIRLPSGSPE	681

target: ScSla1-D1-D2; assay: as above
Summary of the method: as §1

Binder	SPOT peptide array binding signal intensity
IKKRNKIRLPSGSPE	362

target: ScSla1-D3; assay: as above
Summary of the method: as §1

Binder	SPOT peptide array binding signal intensity
IKKRNKIRLPSGSPE	30

target: SpAbp1-D1; assay: as above
Summary of the method: as §1

Binder	SPOT peptide array binding signal intensity
IKKRNKIRLPSGSPE	512

target: SpBbc1; assay: as above
Summary of the method: as §1

Binder	SPOT peptide array binding signal intensity
IKKRNKIRLPSGSPE	2

target: SpBzz1-D1; assay: as above
Summary of the method: as §1

Binder	SPOT peptide array binding signal intensity
IKKRNKIRLPSGSPE	122

target: SpBzz1-D2; assay: as above
Summary of the method: as §1

Binder	SPOT peptide array binding signal intensity
IKKRNKIRLPSGSPE	2

target: SpCyk3; assay: as above
Summary of the method: as §1

Binder	SPOT peptide array binding signal intensity
IKKRNKIRLPSGSPE	6.5

target: SpHof1; assay: as above
Summary of the method: as §1

Binder	SPOT peptide array binding signal intensity
IKKRNKIRLPSGSPE	253

target: SpHof1-2; assay: as above
Summary of the method: as §1

Binder	SPOT peptide array binding signal intensity
IKKRNKIRLPSGSPE	4.5

target: SpHof1-3; assay: as above
Summary of the method: as §1

Binder	SPOT peptide array binding signal intensity
IKKRNKIRLPSGSPE	664

target: SpHse1; assay: as above
Summary of the method: as §1

Binder	SPOT peptide array binding signal intensity
IKKRNKIRLPSGSPE	457

target: SpLsb1; assay: as above
Summary of the method: as §1

Binder	SPOT peptide array binding signal intensity
IKKRNKIRLPSGSPE	6.5

target: SpLsb4; assay: as above
Summary of the method: as §1

Binder	SPOT peptide array binding signal intensity
IKKRNKIRLPSGSPE	104

target: SpMyo1; assay: as above
Summary of the method: as §1

Binder	SPOT peptide array binding signal intensity
IKKRNKIRLPSGSPE	4

target: SpNbp2; assay: as above
Summary of the method: as §1

Binder	SPOT peptide array binding signal intensity
IKKRNKIRLPSGSPE	836

target: SpPex13; assay: as above
Summary of the method: as §1

Binder	SPOT peptide array binding signal intensity
IKKRNKIRLPSGSPE	6

target: SpRvs167; assay: as above
Summary of the method: as §1

Binder	SPOT peptide array binding signal intensity
IKKRNKIRLPSGSPE	8.5

target: SpSla1-D1-D2; assay: as above
Summary of the method: as §1

Binder	SPOT peptide array binding signal intensity
IKKRNKIRLPSGSPE	1.5

target: SpSla1-D3; assay: as above
Summary of the method: as §1

Binder	SPOT peptide array binding signal intensity
IKKRNKIRLPSGSPE	2

Reference: the supplement of paper PMC4466140
